# Screen size: about 220,000 compounds; about 750 (0.34%) were called active. The sample holds actives, similar compounds and a random draw of the others, so the mix is not that of the screen. Unmarked numbers belong to inactive results. No stated cut-off is given here; in the data, active means response below about 60% or above about 140%; inactive means in between.
# Target: Guanine nucleotide-binding protein G(o) subunit alpha (Homo sapiens) (UniProt P09471)
# Assay: RGS8-Galphao binding modulators, primary screen, biochemical, multiplexed bead flow cytometry (AID 1423);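 further: Galphao activated as the GDP aluminium fluoride complex binding bead-coupled RGS8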
# Conditions: at 10 µM, actives lie on both sides
# Sequence of Guanine nucleotide-binding protein G(o) subunit alpha (Homo sapiens) (P09471 whole entry, looked up): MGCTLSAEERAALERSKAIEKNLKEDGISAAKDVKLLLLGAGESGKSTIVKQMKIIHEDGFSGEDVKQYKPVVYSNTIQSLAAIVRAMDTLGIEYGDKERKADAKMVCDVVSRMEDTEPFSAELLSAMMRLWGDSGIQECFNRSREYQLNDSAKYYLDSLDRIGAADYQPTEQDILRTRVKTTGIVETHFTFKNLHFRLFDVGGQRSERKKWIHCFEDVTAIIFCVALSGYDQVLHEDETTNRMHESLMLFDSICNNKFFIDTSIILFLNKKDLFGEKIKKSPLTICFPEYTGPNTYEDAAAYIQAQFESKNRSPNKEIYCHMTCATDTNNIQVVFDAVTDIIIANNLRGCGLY
row,SMILES,response (percent of control binding)
1,CC(=O)n1cc([C@@H]2C=C(C(=O)N3CCN(Cc4ccc5c(c4)OCO5)CC3)O[C@H](OCc3ccc(CO)cc3)C2)c2ccccc21,102%
2,O=C(CSc1nnc(-c2cccs2)n1Cc1ccccc1)N1CCc2ccccc2C1,97%
3,O=C(COC(=O)/C=C/c1ccc2c(c1)OCO2)NC1CCS(=O)(=O)C1 (stereo not given),99.8%
4,CCOc1ccccc1NC(=O)CCN1CCN(S(=O)(=O)c2ccc(OC)cc2)CC1,99.6%
5,COc1cc(/C=C(/NC(=O)c2ccc(Cl)cc2Cl)C(=O)O)cc(OC)c1OC,75.5%
6,O=C1CCC(=O)N(O)CCCCCNC(=O)CCC(=O)N(O)CCCCCNC(=O)CCC(=O)N(O)CCCCCN1,55.9% (active)
7,Cc1ccc(NCc2n[nH]c(=S)n2-c2ccccc2)cc1Cl,99.7%
8,CCCC(=O)N=c1sc2cccc(F)c2n1C,37.2% (active)
9,COc1ccccc1CCNC(=O)CSc1nnc2ccc(-c3cccnc3)nn12,92.2%
10,COc1ccc(NC(=S)NCC2CCN(c3ccc(OC)cc3)C2)cc1 (stereo not given),97.5%
11,COc1cc(C(=O)NCc2ccc(-n3cccc3)cc2)cc(OC)c1OC,103%
12,Cc1ncn2cc(-c3ccc(Cl)cc3Cl)[nH]c(=O)c12,102%
13,Cc1cc2nc(C)n(CCCNC(=O)Nc3ccccc3)c2cc1C,170% [activator] (active)
14,COc1ccc(C(=O)NNS(=O)(=O)c2ccc(C)cc2)cc1,101%
15,CCN(CC)CCNCC(=O)Nc1ccc(Oc2ccccc2)cc1,99.5%
16,COc1cc(OC)cc(C(=O)NCCSCc2ccco2)c1,97.9%
17,O=C1C2N=NN(CC(=O)N3N=C(c4cccc5ccccc45)CC3c3ccccc3)C2C(=O)N1c1ccccc1 (stereo not given),90.3%
18,COc1ccc(CC(=O)N[C@@H](CCSC)c2nc3ccccc3[nH]2)cc1,106%
19,Cc1cccc(C(=O)NNC(=O)c2cccc([N+](=O)[O-])c2)c1,101%
20,Cc1nc2cc(NC(=O)Nc3cccc(F)c3)ccc2n1C,97.9%

row,SMILES,response (percent of control binding)
1,COc1cc(C2/C(=C(\O)c3ccc4c(c3)CC(C)O4)C(=O)C(=O)N2Cc2ccco2)ccc1O (stereo not given),12.8% (active)
2,Clc1ccc2nc(-c3ccccc3)nc(C(Cl)Cl)c2c1,94.2%
3,COc1ccc(-c2onc(C)c2-c2ccc3c(c2)OCCO3)c(O)c1,101%
4,COc1ccccc1-n1cn[nH]c1=S,102%
5,Cc1ccc(NC(=O)CNCc2ccccn2)cc1S(=O)(=O)N(C)C,97.7%
6,N#Cc1nc(-c2ccc(OCc3ccccc3)cc2)oc1NCCCN1CCOCC1,99.9%
7,O=C(CSc1nc2ccc(Nc3nc(N4CCOCC4)nc(N4CCOCC4)n3)cc2s1)NCc1ccco1,98.3%
8,Cn1cc(CCC(=O)N2CCCC(C(=O)c3ccc(C(C)(C)C)cc3)C2)cn1 (stereo not given),98.1%
9,CCOc1ccccc1NC(=O)c1cc(S(=O)(=O)N2CCC3(CC2)OCCO3)ccc1F,33% (active)
10,CC(=O)Nc1nc(N(C)C)nc(N(C)C)n1,25.1% (active)
11,CN(C)S(=O)(=O)c1cccc(-c2nn(-c3ccccc3)cc2/C=C2\SC(=S)N(CC(=O)O)C2=O)c1,99.8%
12,Cc1ccc(C(=O)N/C(=C/c2cccs2)C(=O)NCC2CCCO2)cc1 (stereo not given),103%
13,NC(=O)CSc1c[nH]c2ccccc12,27.5% (active)
14,O=C(CSc1ccccc1)Nc1ccc(C(=O)Nc2cccc(O)c2)cc1,109%
15,Cc1ccc(-n2c(O)c(C=Nc3ccc(S(=O)(=O)Nc4ncccn4)cc3)c3ccccc3c2=O)cc1C,102%
16,COC(=O)c1cc(NC(=O)C2C3C=CC(C3)C2C(=O)O)cc(C(=O)OC)c1 (stereo not given),100%
17,S=C1NC(c2ccccc2)=NCN1c1ccc(Br)cc1,106%
18,Cc1c(NC(=O)C(=O)N/N=C/c2cccs2)c(=O)n(-c2ccccc2)n1C,103%
19,O=C(O)c1ccc2c3c(cccc13)C(=O)N(OS(=O)(=O)c1ccccc1)C2=O,98.5%
20,O=C(COc1nc2ccccc2nc1N1CCOCC1)NCC(F)(F)F,86%

row,SMILES,response (percent of control binding)
1,O=C(CC1SC(=Nc2ccccc2F)N(CCN2CCOCC2)C1=O)Nc1ccc(F)cc1F (stereo not given),97.3%
2,CS(=O)(=O)N(Cc1ccccc1)c1ccc(C(=O)NN=C2CCCCCC2)cc1,103%
3,O=C1C2C3C=CC(C4CC34)C2C(=O)N1c1nccs1 (stereo not given),101%
4,Cc1ccc(OCC(O)CN2CCN(CC(O)COc3ccc(C)cc3Cl)CC2)c(Cl)c1 (stereo not given),165% [activator] (active)
5,Cc1ccc2c(N)c(C(=O)c3ccccc3)sc2n1,104%
6,O=C(CN1CCOCC1)Nc1ccc(NC(=O)CN2CCOCC2)c(Cl)c1,100%
7,CC(NC(=O)C1CCC(CNc2c(N3CCOCC3)c(=O)c2=O)CC1)c1ccccc1 (stereo not given),99.7%
8,O=C(NC1CCCCC1)C1CCCN(S(=O)(=O)c2ccc(Br)s2)C1 (stereo not given),96.9%
9,COc1ccc(S(=O)(=O)N2CCCCCC2)cc1C(=O)OCC(=O)Nc1cc(C)on1,100%
10,Cc1noc(C)c1S(=O)(=O)N(C)Cc1ccccc1,98%
11,CC(OC(=O)c1ccc2ccccc2n1)C(=O)c1ccccc1 (stereo not given),103%
12,CCC(=O)N1CCC(C(N)=O)(N2CCCCC2)CC1,163% [activator] (active)
13,O=C(CN1CCCCC1)N1c2ccccc2Sc2ccc(C(F)(F)F)cc21,22.7% (active)
14,O=C(Cn1nnc(-c2ccccc2)n1)N/N=C/c1ccc(-c2ccc(Cl)cc2)o1,101%
15,Cc1nc(Nc2ccc(S(=O)(=O)N3CCCC3)cc2)c2nnn(Cc3ccccc3)c2n1,101%
16,CCOC(=O)C1=C(C)NC(=O)N(C(C)=O)C1c1ccc(Cl)cc1 (stereo not given),103%
17,CC(C)CCNC(=O)C1CCC(CNc2c(N3CCC(C)CC3)c(=O)c2=O)CC1 (stereo not given),99.2%
18,Cc1ccc(/C=N/NC(=O)CSc2ccccn2)o1,101%
19,Cc1cc(C)cc(N(CC(=O)Nc2c(C)n(C)n(-c3ccccc3)c2=O)S(C)(=O)=O)c1,1.54% (active)
20,OC(c1nc2ccccc2[nH]1)C(O)C(O)C(O)c1nc2ccccc2[nH]1 (stereo not given),100%
